Inconclusive results are not listed. Activity calls are given as the source filed them. Calls come from the whole dose curve; as a rule, active = well fitted inhibition curve with a large enough effect; inconclusive = small, poorly fitted or top-dose-only effect; inactive = flat fitted curve, though single readings scatter. Where a SMILES comes first, the peptide text is derived from it.
% is set by controls: 0 for no effect and ±100 for the full control effect; potency is the fitted concentration of half-maximal effect.

The first test deals with CRL-7250. Description: Cytotoxic Profiling of Annotated Libraries Using Quantitative High-Throughput Screening (AID 1296008). Note: nearly all actives have a fitted effect of over 60% in size. The conditions noted are these: Five cell lines viability, CellTiter-Glo ATP luminescence, 48-72 h; max response: active compounds read low. In outline:
(§1)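 Cytotoxicity was measured as CellTiter-Glo ATP luminescence, read after 10 min at room temperature. Compound treatment of the cells lasted 48 or 72 hr at 37 degrees Celsius in a qHTS format.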
(In general: Cellular ATP, detected with luciferase, serves as a proxy for viable cell number.)
Regarding `O=C(CS(=O)Cc1ccco1)NC/C=C\COc1cc(CN2CCCCC2)ccn1` (stereo not drawn), the max response was -3.38% (inactive).
Consider `COc1ccc(CCC(C)=O)cc1`, for which the max response was -2.07% (inactive).
As to `C[C@@H]1CCC[C@H](C)N1CCCC(O)(c1ccccc1)c1ccccn1` (stereo partly drawn), the max response is 3.63% (inactive).
As to `CCCCN(CCCC)C(C(N)=O)c1ccc(OC)cc1` (stereo not drawn), the call was inactive.
Consider `C=CCNc1nc(NCC=C)nc(N2CCN(C(c3ccc(F)cc3)c3ccc(F)cc3)CC2)n1`, for which the max response is -3.37% (inactive).
Still for that read-out and setting: next, `CCCC(CCC)(C(=O)OCC)C(=O)OCC`: -5.21% (inactive).
The same measure, in the same setting: with `CC(NC(CCc1ccccc1)C(=O)O)C(=O)N1C(=O)N(C)CC1C(=O)O` (stereo not drawn) the figure was 1.99% (inactive).
The same measure, in the same setting: next, `CC(C)N(CCC(=O)c1ccc2ccccc2c1)Cc1ccccc1`: -24.3% (inactive); `CO[C@]1(NC(=O)CSC(F)F)C(=O)N2C(C(=O)O)=C(CSc3nnnn3CCO)CO[C@H]21`: -1.31% (inactive).
For the molecule `CN1Cc2cc(C(=O)N3CCC(C4CCNCC4)CC3)ccc2NC(CC(=O)O)C1=O` (stereo not drawn), the max response is 0.285% (inactive).
With `Clc1ccc2c(c1)Nc1ccccc1S2`, the max response is -4.08% (inactive).
With `CN(C)CCCOC1(Cc2ccccc2)CCCCCC1`, the molecule was called inactive.
Take `CCCCCC1Nc2cc(C(F)(F)F)c(S(N)(=O)=O)cc2S(=O)(=O)N1` (stereo not drawn): the max response was -8.64% (inactive).
Turning to `O=C(O)Cn1cnnn1`, the max response is -0.376% (inactive).
Regarding `CCn1ccc(NS(=O)(=O)c2ccc(N)cc2)nc1=O`, the max response is 4.48% (inactive).
Take `CO/N=C(\C(=O)O)c1csc(NC(=O)CCl)n1`: the call was inactive.
Regarding `CNC[C@H](O)[C@@H](O)[C@H](O)[C@H](O)CO`, the max response was -2.73% (inactive).
Turning to `O=C(CCCl)NCCc1ccccc1`, the molecule was classed as inactive.
With `CC(Oc1c(Cl)cccc1Cl)C1=NCCN1` (stereo not drawn), the max response is -2.82% (inactive).
On to `O=[N+]([O-])c1cncn1CCN1CCOCC1`, for which the call was inactive.
`CC(=O)O[C@@H]1CC2C3CCc4cc(OC(=O)c5ccccc5)ccc4C3CCC2(C)[C@H]1OC(C)=O` (stereo partly drawn): the max response was -8.96% (inactive).
The same measure, in the same setting: next, `CCN(CC)C(=O)C1CN2CCc3cc(OC)c(OC)cc3C2CC1OC(C)=O` (stereo not drawn): -9.43% (inactive); `CC(=O)N[C@@H](CO)C(=O)N[C@@H](CC(=O)O)C(=O)N[C@@H](CCCCN)C(=O)N1CCC[C@H]1C(=O)O` (Ac-SDKP-OH): 3.47% (inactive); `CN(C)CCN(Cc1ccsc1)c1ccccn1`: -0.513% (inactive).
The same measure, in the same setting: with `CCCCCCOC(=O)NC(=N)c1ccc(NCc2nc3cc(C(=O)N(CCC(=O)OCC)c4ccccn4)ccc3n2C)cc1` the figure was 2.91% (inactive).
On the same count and under the same terms, next, `CC(=O)/C=C/C=C1/C2CCC(C2)C1(C)C` (stereo not drawn): -8.75% (inactive).
For `CCCCOC(=O)CCCCCCCCC(=O)OCCCC`, the max response is 0.0544% (inactive).
Same read-out and setting: next, `CC1(C)O[C@@H]2C[C@H]3[C@@H]4CCC5=CC(=O)C=C[C@]5(C)[C@@]4(F)[C@@H](O)C[C@]3(C)[C@]2(C(=O)CO)O1`: -0.473% (inactive).
For the molecule `Cc1cccc(OCC(O)CNC(C)(C)C)c1C` (stereo not drawn), the max response was -7.39% (inactive).
The same measure, in the same setting: next, `CCCCC(O)/C=C(C)/C=C/C=C/C(=O)N1CCCC1=O` (stereo not drawn): 0.43% (inactive); `CC(=O)N(CC(=O)N(C)C)c1ccccc1`: -29.6% (inactive).
`C[C@H]1C[C@@H]2[C@H]([C@@H](O)C[C@@]3(C)[C@H]2CC[C@]3(O)C(=O)CO)[C@@]2(C)C=CC(=O)C=C12`: the max response was -5.61% (inactive).
Turning to `Cc1[nH]cnc1-c1ccc(Cl)cc1`, the molecule was classed as inactive.
Consider `O=C(c1ccco1)N1CCNCC1`, for which the max response was -10.9% (inactive).
On the same count and under the same terms, next, `CC1(C)O[C@@H]2C[C@H]3[C@@H]4C[C@H](F)C5=CC(=O)C=C[C@]5(C)[C@@]4(F)[C@@H](O)C[C@]3(C)[C@]2(C(=O)CO)O1`: -4.6% (inactive).
For `CCOC(=O)CN1CCCC1=O`, the max response was 1.6% (inactive).
Still for that read-out and setting: next, `CCN(CC)CC(=O)Nc1c(C)cccc1C(=O)OC`: 1.74% (inactive); `C=C(C)C(=O)OCC(O)CO` (stereo not drawn): 4.35% (inactive).
Take `CC(C)(C)C1CCC(CC2=C(O)c3ccccc3C(=O)C2=O)CC1` (stereo not drawn): the max response is -5.3% (inactive).

A further test relates to HEK293. The test is described as above. As to conditions: Five cell lines viability, CellTiter-Glo ATP luminescence, 48-72 h; max response: active compounds read low. The essentials:
as §1
`O=C(CS(=O)Cc1ccco1)NC/C=C\COc1cc(CN2CCCCC2)ccn1` (stereo not drawn): the max response was 0.0112% (inactive).
On to `COc1ccc(CCC(C)=O)cc1`, for which the result was inactive.
In the case of `C[C@@H]1CCC[C@H](C)N1CCCC(O)(c1ccccc1)c1ccccn1` (stereo partly drawn), the max response was -3.44% (inactive).
On to `CCCCN(CCCC)C(C(N)=O)c1ccc(OC)cc1` (stereo not drawn), for which the max response was -5.09% (inactive).
As for `C=CCNc1nc(NCC=C)nc(N2CCN(C(c3ccc(F)cc3)c3ccc(F)cc3)CC2)n1`, the Potency was 8.41 µM (active).
With `CCCC(CCC)(C(=O)OCC)C(=O)OCC`, the max response is 2.87% (inactive).
On to `CC(NC(CCc1ccccc1)C(=O)O)C(=O)N1C(=O)N(C)CC1C(=O)O` (stereo not drawn), for which the outcome was inactive.
In the case of `CC(C)N(CCC(=O)c1ccc2ccccc2c1)Cc1ccccc1`, the max response is -116% (inactive).
Still for that read-out and setting: next, `CO[C@]1(NC(=O)CSC(F)F)C(=O)N2C(C(=O)O)=C(CSc3nnnn3CCO)CO[C@H]21`: -23.2% (inactive); `CN1Cc2cc(C(=O)N3CCC(C4CCNCC4)CC3)ccc2NC(CC(=O)O)C1=O` (stereo not drawn): -6.55% (inactive); `Clc1ccc2c(c1)Nc1ccccc1S2`: -6.16% (inactive).
`CN(C)CCCOC1(Cc2ccccc2)CCCCCC1`: the result was inactive.
For the molecule `CCCCCC1Nc2cc(C(F)(F)F)c(S(N)(=O)=O)cc2S(=O)(=O)N1` (stereo not drawn), the max response was -4.59% (inactive).
Take `O=C(O)Cn1cnnn1`: the outcome was inactive.
Regarding `CCn1ccc(NS(=O)(=O)c2ccc(N)cc2)nc1=O`, the max response is -20.6% (inactive).
As for `CO/N=C(\C(=O)O)c1csc(NC(=O)CCl)n1`, the max response was -4.55% (inactive).
Still for that read-out and setting: next, `CNC[C@H](O)[C@@H](O)[C@H](O)[C@H](O)CO`: -0.47% (inactive); `O=C(CCCl)NCCc1ccccc1`: -1.92% (inactive).
On to `CC(Oc1c(Cl)cccc1Cl)C1=NCCN1` (stereo not drawn), for which the max response is 4.99% (inactive).
For `O=[N+]([O-])c1cncn1CCN1CCOCC1`, the max response is 3.5% (inactive).
In the case of `CC(=O)O[C@@H]1CC2C3CCc4cc(OC(=O)c5ccccc5)ccc4C3CCC2(C)[C@H]1OC(C)=O` (stereo partly drawn), the molecule was called inactive.
For `CCN(CC)C(=O)C1CN2CCc3cc(OC)c(OC)cc3C2CC1OC(C)=O` (stereo not drawn), the outcome was inactive.
Take `CC(=O)N[C@@H](CO)C(=O)N[C@@H](CC(=O)O)C(=O)N[C@@H](CCCCN)C(=O)N1CCC[C@H]1C(=O)O` (Ac-SDKP-OH): the max response is 0.0413% (inactive).
On the same count and under the same terms, next, `CN(C)CCN(Cc1ccsc1)c1ccccn1`: -3.25% (inactive).
With `CCCCCCOC(=O)NC(=N)c1ccc(NCc2nc3cc(C(=O)N(CCC(=O)OCC)c4ccccn4)ccc3n2C)cc1`, the Potency is 10.6 µM (active).
Take `CC(=O)/C=C/C=C1/C2CCC(C2)C1(C)C` (stereo not drawn): the max response was -13.1% (inactive).
Same read-out and setting: next, `CCCCOC(=O)CCCCCCCCC(=O)OCCCC`: 1.21% (inactive); `CC1(C)O[C@@H]2C[C@H]3[C@@H]4CCC5=CC(=O)C=C[C@]5(C)[C@@]4(F)[C@@H](O)C[C@]3(C)[C@]2(C(=O)CO)O1`: -6.9% (inactive); `Cc1cccc(OCC(O)CNC(C)(C)C)c1C` (stereo not drawn): -11.8% (inactive).
Same read-out and setting: with `CCCCC(O)/C=C(C)/C=C/C=C/C(=O)N1CCCC1=O` (stereo not drawn) the figure was 1.86% (inactive); with `CC(=O)N(CC(=O)N(C)C)c1ccccc1`, -63.5% (inactive).
In the case of `C[C@H]1C[C@@H]2[C@H]([C@@H](O)C[C@@]3(C)[C@H]2CC[C@]3(O)C(=O)CO)[C@@]2(C)C=CC(=O)C=C12`, the molecule was called inactive.
With `Cc1[nH]cnc1-c1ccc(Cl)cc1`, the outcome was inactive.
With `O=C(c1ccco1)N1CCNCC1`, the outcome was inactive.
Regarding `CC1(C)O[C@@H]2C[C@H]3[C@@H]4C[C@H](F)C5=CC(=O)C=C[C@]5(C)[C@@]4(F)[C@@H](O)C[C@]3(C)[C@]2(C(=O)CO)O1`, the max response was 1.46% (inactive).
The same measure, in the same setting: with `CCOC(=O)CN1CCCC1=O` the figure was -12.9% (inactive); with `CCN(CC)CC(=O)Nc1c(C)cccc1C(=O)OC`, 2.01% (inactive); with `C=C(C)C(=O)OCC(O)CO` (stereo not drawn), -5.25% (inactive).
As for `CC(C)(C)C1CCC(CC2=C(O)c3ccccc3C(=O)C2=O)CC1` (stereo not drawn), the max response was 0.617% (inactive).
